Assay outcomes deposited in PubChem BioAssay by National Center for Advancing Translational Sciences (NCATS).
D1 agonist – agonists of human D1 dopamine receptor | hit rate 1% among 360,000 | AID 504660 | HEK293 T-REx D1 cells, calcium flux, agonist mode | activation, % at 2 µM | P21728; further: 0% is about no effect
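Tetracycline-induced HEK293 TREx D1 cells, force-coupled to calcium signalling, were dye-loaded with a no-wash calcium kit. Compound was pin-added after a 10 s baseline. Fluorescence was read kinetically at 1 cycle/s for 180 s, with calcium rises flagged as agonism.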
TRHR enhancer – TRH receptor (human) allosteric enhancement; TRHR cells, fluo-8 calcium fluorescence, EC20 TRH enhancement; P34981; hit rate 0.66% among 360,000; AID 493056; enhancement, % at 2 µM; in the data active means enhancement above about 30%; further: 0% is about no effect
Target sequence (P34981 whole entry, looked up): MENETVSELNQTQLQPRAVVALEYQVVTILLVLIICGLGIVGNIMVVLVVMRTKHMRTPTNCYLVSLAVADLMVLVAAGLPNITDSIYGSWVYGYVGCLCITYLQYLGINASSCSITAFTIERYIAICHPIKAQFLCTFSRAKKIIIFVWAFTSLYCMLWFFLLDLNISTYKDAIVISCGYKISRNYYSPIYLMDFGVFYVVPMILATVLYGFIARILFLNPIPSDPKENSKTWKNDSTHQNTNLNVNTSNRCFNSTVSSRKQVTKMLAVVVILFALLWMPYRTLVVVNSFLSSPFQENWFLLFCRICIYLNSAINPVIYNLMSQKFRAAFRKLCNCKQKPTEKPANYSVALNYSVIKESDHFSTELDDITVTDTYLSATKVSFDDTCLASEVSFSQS
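TRHR-expressing cells loaded with fluo-8 calcium dye were read kinetically (ex 480/em 530) during compound addition, then stimulated with an EC20 of TRH (10 nM final). Enhancement of the Gq-mediated intracellular calcium response was scored.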
D1 antagonist – human D1 dopamine receptor antagonism. HEK293 TREx D1 cells, calcium flux, dopamine EC80; hits give low values. activity change, negative = inhibition, % at 10 µM. hit rate 3.2% among 360,000; in the data active means activity change below about -30%; further: on the % scale 0 is the no-effect control and ±100 the full control effect
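Inducible Hek293 Trex D1 cells (tetracycline, overnight, 30 C). Calcium dye 30–90 min RT. Antagonist mode: EC80 dopamine added after 180 s compound read.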
TRHR ag – activates the human TRH receptor | P34981 | TRHR cells, calcium flux fluo-8, FDSS agonist mode | hit rate 0.18% among 360,000 | activation, % at 2 µM; further: 0% is about no effect
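TRHR-expressing cells, plated overnight in medium with 10% serum, were loaded with fluo-8 calcium dye at room temperature. After a 10 s baseline, library compound was pin-added and calcium release was recorded kinetically (ex 480/em 530) as agonist response.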
D1 potentiator – enhances dopamine response at the human D1 receptor; AID 504651; P21728; HEK293 TREx D1 cells, calcium flux, dopamine EC20 potentiation; potentiation, % at 10 µM; hit rate 0.036% among 360,000; in the data active means potentiation above about 30%; further: 0% is about no effect
* marks the source's active call; other numbers are inactive results; . = no result given; ! = not active in a repeat. Shown are actives, neighbours in structure and some others; about 4.6% of the full set was active somewhere. Unless noted, no stated cut-off is given here; in the data, active means activation above about 30%; inactive means the rest.

SMILES	D1 agonist	TRHR enhancer	D1 antagonist	TRHR ag	D1 potentiator
CN1CCN(c2ccc(C(F)(F)F)cc2NC(=O)Nc2ccccc2)CC1	73*	-3	-7	0	-6
O=[N+]([O-])c1cccnc1N1CCC(c2cc(-c3ccc(Cl)cc3)n[nH]2)CC1	3	-8	-33*	0	0
C=CCN1C(=O)/C(=C2/Sc3ccccc3N2CC)SC1=S	5	-1	16	0	-1
CCc1ccccc1S(=O)(=O)Cc1ccc(C(=O)NCc2ccc3c(c2)OCO3)o1	0	-9	-56*	0	-8
Cc1ccc(C=Nc2ccccc2C(N)=O)cc1	60*	-8	-35*	0	-8
O=C(CSc1ccccc1C(=O)O)NC1CCCCCC1	2	-2	-39*	0	-5
Cc1cc(NC(=S)N(CCCN2CCN(C)CC2)Cc2ccco2)ccc1Cl	9	-7	-31*	0	0
Cc1ccc(C)n1C1CCS(=O)(=O)C1 (stereo unspecified)	1	-2	3	0	-1
Cn1nccc1NC(=O)Nc1cccc(Cl)c1Cl	4	10	-33*	0	-15
CSc1ccc(S(=O)(=O)NCC(=O)OCC(=O)N2CCCCC2C)cc1[N+](=O)[O-] (stereo unspecified)	1	-2	-7	0	2
C/C(=N\NC(=S)NC1CCCCC1)c1ccc(C#N)cc1	2	-6	5	1	10
COc1ccccc1NCC(O)Cn1c2ccccc2c2ccccc21 (stereo unspecified)	-1	-7	-1	0	2
Cc1ccc(C)c(Cn2c3ccccc3c3cnn(CC(=O)NCCCN4CCOCC4)c(=O)c32)c1	3	-5	-30*	0	-4
C/C(CC(=O)Nc1ccc2c(c1)OCCO2)=N\NC(=O)c1ccccc1F	1	-4	2	-1	-5
COCCCNC(=O)C1CCCN(C(=O)c2cnn(-c3ccc(F)cc3)c2-n2cccc2)C1 (stereo unspecified)	1	-4	-13	0	-1
CN(C)CCCN(C(=O)CCc1ccccc1)c1nc2ccc(Br)cc2s1	23	-2	-16	1	-3
Cc1cc2c(c(=O)o1)C(Cc1ccccc1)C(C#N)=C(N)O2 (stereo unspecified)	1	3	-56*	0	-6
COCCn1c(SCC(=O)Nc2ccccc2OC)nc2c(oc3ccccc32)c1=O	2	2	-18	1	2
COc1ccc(S(=O)(=O)c2c(Nc3cccc(C)c3C)sc(C(=O)c3ccccc3)c2N)cc1	38*	0	-27	2	1
CC1CCC(NC(=O)c2cc3ccccc3cc2O)CC1 (stereo unspecified)	6	-1	-20	0	-2
Cc1ccc(S(=O)(=O)N2CCCC(C(=O)NCc3ccco3)C2)cc1Cl (stereo unspecified)	-1	3	5	0	2
CCN(CCN(C)C)C(=O)Cn1ncc2c1-c1cc(C)ccc1OC2	2	2	-33*	0	-1
O=C(NCCOc1ccccc1)c1cccc(S(=O)(=O)NCc2ccccc2)c1	22	-5	-38*	0	-8
CCOC(=O)/C(C#N)=C\C=C1C=CN(C)C=C1	45*	0	-20	19	-3
O=C(NCc1ccccc1)c1ccc(CSc2nc3cccnc3n2Cc2ccccc2)cc1	4	3	-3	1	4
SMILES	D1 agonist	TRHR enhancer	D1 antagonist	TRHR ag	D1 potentiator
CCOc1ccc(S(=O)(=O)N2CCC(C(=O)N3CCCCCC3)CC2)cc1Cl	9	-5	-40*	0	-8
CCOC(=O)C1C(=O)NC(N2CCN(Cc3ccccc3)CC2)=NC1c1ccco1 (stereo unspecified)	1	0	-36*	0	-1
CCC(CC)C(=O)NCCc1ccc(S(N)(=O)=O)cc1	1	1	-42*	1	-3
CCCOP(=O)(OCCC)C(Nc1ccc(C(=O)O)cc1)c1ccccc1 (stereo unspecified)	4	9	-1	0	-3
O=C1CCN(Cc2ccc(Cl)cc2)N1	2	3	-1	0	-4
Cc1ccc(NC(=O)c2ccc(CN3C(=O)CCn4nc(C)cc43)cc2)c(Cl)c1	1	-2	-34*	0	-3
O=C(Nc1ccncc1)C1CCN(S(=O)(=O)c2cccc(C(F)(F)F)c2)CC1	8	6	-44*	0	.
COc1ccc(S(=O)Cc2ccc(C(=O)N3CCN(c4cccc(C)c4C)CC3)o2)cc1 (stereo unspecified)	11	-7	-42*!	0	1
Cc1cc(/C=C2\Cc3ccccc3C2=O)c(C)n1-c1ccccc1	11	2	9	4	-4
CCOC(=O)CN1C(=O)C(=O)N(Cc2c(Cl)cccc2Cl)C1=O	5	25	14	-1	1
N#C/C(=N\Nc1ccccc1)C(N)=S	19	-4	-27	2	-7
CC1CCCN(S(=O)(=O)c2ccc(C(=O)Nc3nnc(C4=COCCO4)o3)cc2)C1 (stereo unspecified)	1	-11	-5	0	1
CCOC(=O)CSc1nnc(CNC(=O)c2ccc(S(=O)(=O)N3CCCC3)cc2)n1C	54*	-2	7	-2	-2
COc1cc(C(=O)O)ccc1OCc1c(C)noc1C	1	2	.	1	-2
COCCCn1c(SCC(=O)NCc2ccccc2)nc2c(sc3ccccc32)c1=O	6	-3	-39*	0	-3
c1ccc2c(c1)OC(CCCN1CCCCC1)c1ccccc1S2 (stereo unspecified)	14	8	-85*	2	-7
O=C(C1CCCN(c2ncnc3c2nc2n3CCCCC2)C1)N1CCN(c2ccccc2)CC1 (stereo unspecified)	0	7	26	1	-9
CCCCOc1ccc(Cn2c(=O)oc3ccccc32)cc1	4	-4	-39*!	1	-4
N=C1c2ccccc2CN1NC(=O)c1cccc(S(=O)(=O)N2CCOCC2)c1	3	1	-1	0	0
CC1=C(C(=O)NCc2cccc(Cl)c2)C2(CCCCCC2)OC1=O	1	17	-31*	-1	-2
CCc1nnc(NC(=O)c2ccc(OC)cc2OC)s1	3	2	-30*	0	-3
Cc1cc(C(=O)N2CCOCC2)c(C)o1	3	3	5	1	2
O=C(Nc1ccc(-c2csc(Nc3ccccc3)n2)cc1)c1cccc(C(F)(F)F)c1	3	1	-47*	0	-5
Cc1ccc(CNS(=O)(=O)c2ccc3c(c2)OCCO3)cc1	10	-7	-6	0	-6
